# Hits are enriched below; roughly 7.1% of the tested compounds scored in any of these assays.
# MCF10A rerep: A quantitative high throughput screen for small molecules that induce DNA re-replication in MCF 10a normal breast cells. MCF 10A DNA re-replication, Hoechst nuclear intensity, 48 h. AID 624296, 2012. Potency, µM (highest dose often 46.1 µM), for the others: at the top dose activity, positive = re-replication, actives largely listed as activators. actives 2.9% (n = 350,000); further: % of control where 0% means no effect; nearly all actives have a fitted effect of over 50% in size
# p53 reactivation: qHTS assay for re-activators of p53 using a Luc reporter; H1299 p53-A138V BP100-luciferase reporter, luminescence, 24 h; Potency, µM (top dose mostly 92.2 µM), for the others: at the highest dose activity change, positive = activation, hits mostly activators; actives 0.063% (n = 320,000); further: % of control where 0% means no effect; nearly all actives have a fitted effect of over 45% in size
#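 H1299 (p53-null), stable ts p53-A138V + BP100-Luc; 1000 cells/well, Opti-MEM/10% FBS; cpd 4 pt, 1:5; 24 h, 37 deg C, 5% CO2; detection reagent 10 min RT; luminescence.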
# SW480 rereplic: A quantitative high throughput screen for small molecules that induce DNA re-replication in SW480 colon adenocarcinoma cells | SW480 DNA re-replication, Hoechst DNA content imaging, 48 h | Potency, µM (top dose mostly 46.1 µM), without a hit: at the highest dose re-replication activation, most hits filed as activators | actives 1.8% (n = 340,000) | AID 624297, 2012; further: % of control where 0% means no effect; nearly all actives have a fitted effect of over 55% in size
#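 250 cells/well; 23 nL cpd via pin tool; 48 hr, 37 C, 5% CO2; Hoechst 40 min; imager read of total nuclear intensity, ex 405/em 500-530 nm.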
# ELG1 genotoxic: qHTS screen for small molecules that induce genotoxicity in human embryonic kidney (HEK293T) cells expressing luciferase-tagged ELG1. HEK293T ELG1-luciferase reporter, luminescence, 16 h. Potency, µM (titrated, usually from 46 µM), inactives show at the highest dose activity change, positive = activation, most hits filed as activators. actives 1.3% (n = 330,000); further: % of control where 0% means no effect; nearly all actives have a fitted effect of over 60% in size
#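 HEK293T cells expressing luciferase-tagged ELG1 were exposed to compound or DMSO vehicle for 16 hr at 37 °C and 5% CO2. Luciferase activity was then measured with ONE-Glo after 30 min at room temperature.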
# ELG1 DNA repair: qHTS screen for small molecules that inhibit ELG1-dependent DNA repair in human embryonic kidney (HEK293T) cells expressing luciferase-tagged ELG1 | Potency, µM (top dose mostly 46.1 µM), for inactives: top-dose activity change, negative = inhibition, most hits filed as inhibitors | HEK293T ELG1-luciferase reporter, luminescence, 16 h; DNA damage induced by 5-fluorouridine | actives 2.3% (n = 330,000); further: on the % scale 0 is the no-effect control and ±100 the full control effect; nearly all actives have a fitted effect of over 55% in size
#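 DMSO vehicle served as the neutral condition. Each well held 2,000 cells given 5-fluorouridine plus compound; after 16 hr at 37 °C/5% CO2, ONE-Glo was added and luciferase measured 30 min later.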
# AT treatment: qHTS Assay for Identifying a Potential Treatment of Ataxia-Telangiectasia; F2112 A-T fibroblasts, KAP-1 phosphorylation AlphaLISA; neocarzinostatin DNA damage 30 min before lysis; Potency, µM (highest dose often 57.5 µM), without a hit: top-dose activation, most hits filed as activators; actives 0.19% (n = 320,000); further: % of control where 0% means no effect; nearly all actives have a fitted effect of over 45% in size
#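 ATM-like activity read as KAP-1 phosphorylation via AlphaLISA donor/acceptor antibody pairs after lysis and 6 hr at 25C. Cells were ATM-null patient fibroblasts (F2112, hTERT), dosed 60 min, then exposed to the DSB inducer NCS for 30 min.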
# * hit, by the source's call; ? = inconclusive; · = not tested or not shown; [ ] = dose if it differs, or a comment. The call rests on the fitted dose curve; in most records, active means well fitted curve in the direction sought with a large enough effect; inconclusive means small, poorly fitted or top-dose-only effect, or another doubt; inactive means no such curve, though single readings can be large; an effect the other way counts as inactive or inconclusive. Potency means the concentration at half of the fitted maximal effect.
SMILES,MCF10A rerep,p53 reactivation,SW480 rereplic,ELG1 genotoxic,ELG1 DNA repair,AT treatment
Cc1noc(C)c1C(=O)Nc1ccc(S(=O)(=O)N2CCC(C)CC2)cc1,-1%,-2%,18µM*,-3%,-6%,2%
Cc1[nH]n(-c2ccc([N+](=O)[O-])cc2)c(=O)c1C=NCCc1ccc(S(N)(=O)=O)cc1,0%,0%,?,6%,0%,3%
CC(=O)N(C)c1ccc(NC(=O)Nc2ccccc2C)cc1,-2%,0%,1%,21µM*,?,2%
COC(=O)c1cccc(S(=O)(=O)N(Cc2ccco2)Cc2cc3cc(OC)ccc3[nH]c2=O)c1,?,-2%,4%,-10%,15µM*,·
N#Cc1cc(-c2ccccc2)cnc1Sc1ccc(Cl)cc1,13%,14%,10%,-4%,?,10%
O=C1c2cnc3nc(SCc4ccc(Cl)cc4)nn3c2CC2c3ccccc3CCN12 (stereo unspecified),3.3µM*,-5%,?,-2%,-22%,-7%
CCOc1cc2c3c(c1)C1(Nc4ccccc4S1)C(=O)N3C(C)(C)CC2C (stereo unspecified),21µM*,4%,?,-9%,?,-3%
COc1ccc(N(CC(=O)Nc2ccc(C)cc2)S(=O)(=O)c2c(C)noc2C)cc1,0%,0%,-4%,-7%,0%,10%
O=C(NC1CCOc2ccccc21)c1ccccn1 (stereo unspecified),-14%,-4%,-5%,-2%,-4%,4%
N#Cc1c(N)nc(SCC(=O)C23CC4CC(CC(C4)C2)C3)c(C#N)c1-c1ccc(Cl)cc1,?,5%,19%,-2%,?,·
CCn1c(C)cc(O)c(C(=O)Nc2cccc(Cl)c2)c1=O,-2%,-2%,0%,9%,?,1%
O=C(c1cc(-c2ccc(Cl)c(Cl)c2)on1)N1CCCCC1,-9%,?,0%,?,?,5%
COc1ccc(-n2c(C)c(C)c3c(NCCN(C)C)ncnc32)cc1,12%,-4%,-12%,0%,2%,7.1µM*
COc1ccc(Cc2nc3ccc(C(=O)NCC(C)(C)OC)cc3o2)cc1,-3%,4%,-4%,?,?,9%
O=C(N/N=C/c1cccs1)c1cc(-c2ccncc2)nc2ccccc12,?,5%,?,5%,-22%,-27%
Cc1ccc(S(=O)(=O)N/N=C/c2ccc(O)c(O)c2)cc1[N+](=O)[O-],-1%,4%,21µM*,9%,-8%,-6%
O=C(CSc1cccc2cccnc12)N/N=C/c1ccncc1,-5%,2%,1.8µM*,8%,3%,1%
CN(C)c1nc(C(=O)NN)nc(N(C)C)n1,3.7µM*,1%,16%,-3%,2%,-1%
N/C(=N\OC(=O)c1ccc(Cl)c([N+](=O)[O-])c1)c1ccccn1,21µM*,?,?,14%,?,-3%
O=C(c1cc(-c2ccccc2)on1)N1CCCC1,3%,?,2%,1.6µM*,?,-2%
O=C1C(=NO)CCc2ccccc21,20%,·,21µM*,·,·,·
Cc1ccc(NC(=O)C(C)OC(=O)c2ccc(Cl)nc2)cc1S(=O)(=O)N1CCOCC1 (stereo unspecified),3%,-3%,?,-1%,-27%,2%
O=C(O)c1ccccc1NS(=O)(=O)c1cccc(C(F)(F)F)c1,-3%,-7%,-13%,-4%,2%,1%
CC(=O)Nc1cc(NC(C)=O)cc(C(=O)NCC2(N3CCOCC3)CCCCC2)c1,1%,-4%,-4%,-1%,15%,3%
C=CS(=O)(=O)c1ccc(Oc2ccc(S(=O)(=O)C=C)cc2)cc1,3.3µM*,-21%,?,-15%,2.6µM*,1%
SMILES,MCF10A rerep,p53 reactivation,SW480 rereplic,ELG1 genotoxic,ELG1 DNA repair,AT treatment
CCCN(CCC)CCCNC(=O)c1cc2c(-c3ccc(OC)c(OC)c3)nn(C)c2s1,18µM*,1%,?,7%,7%,-3%
CS(=O)(=O)c1ccc(C(=O)OCC(=O)NCc2cccs2)cc1[N+](=O)[O-],4.1µM*,-16%,9.2µM*,-14%,-29%,-3%
COc1ccc(N2CC(C(=O)N[C@H](C(=O)NC(C)c3ccccc3)C(C)C)CC2=O)cc1 (stereo partly specified),11%,8%,8%,2%,-7%,-1%
CSCCC(NC(=O)c1ccccc1)C(=O)NCCCn1nc(C)cc1C (stereo unspecified),7%,-14%,-2%,-2%,16%,1%
Cc1ccc(NC(=O)C2CCN(C(=O)NC3CCCCC3)CC2)cc1Cl,2%,4%,-8%,3%,-3%,-5%
N#Cc1ccc2c(c1)C[C@]1(CCCCN3C(=O)c4ccccc4C3=O)OC3=C(C(=O)OC4(CCCCC4)C3)C2O1,·,·,·,·,·,6%[11.5 µM]
CN(C)S(=O)(=O)c1cccc(NC(=S)N/N=C/c2cc(Br)ccc2O)c1,68%,?,?,8%,2.9µM*,-11%
CCn1c(SCc2ccc(OC)c(F)c2)nc2ccccc2c1=O,18µM*,-4%,6%,0%,-14%,6%
Brc1ccc2ncnc(Nc3ccc(N4CCOCC4)cc3)c2c1,?,-2%,?,-11%,6.5µM*,7%
Cc1ccsc1CNc1ncnc2ccc(-c3c(C)noc3C)cc12,5.8µM*,-6%,-1%,?,?,-1%
NC(=S)N/N=C/c1ccc(/C=N/NC(N)=S)cc1,?,1%,18µM*,-2%,12%,-5%
c1ccc2oc(NC3=NCN(CC4CCCO4)CN3)nc2c1 (stereo unspecified),-1%,?,-10%,10µM*,?,4%
COc1ccccc1NS(=O)(=O)c1cc(NC(=O)C2CCC2)ccc1N1CCCCC1,3%,-2%,-12%,-14%,0%,-1%
N#Cc1ccc(OCC(=O)NNC(=S)NC2CCCCC2)cc1,2%,-5%,-15%,-2%,1%,0%

# High-throughput results deposited in PubChem by National Center for Advancing Translational Sciences (NCATS).
